Here are results for 23 molecules from the antibiotic and cytotoxicity screens of Wong et al. (2023).

The whole screen tested about 39,000 compounds, of which about 3,300 (8.5%) were called active. The sample holds actives, similar compounds and a random draw of the others, so the mix is not that of the screen.

The subject of this assay is HepG2. Nature of the assay: cytotoxicity call (relative viability < 0.9). The conditions noted are these: 10 µM.
`FC(F)(F)c1ccc(CSc2c[nH]c3ccccc23)cc1`: the cytotoxicity call was “inactive”.

As to `Nc1nnc(C(F)(F)F)[nH]1`, the cytotoxicity call is “inactive”.

As to `C[C@@H]1CN([C@@H](C)CO)S(=O)(=O)c2ccc(-c3cccc(C#N)c3)cc2O[C@@H]1CN(C)C(=O)c1cccnc1`, the cytotoxicity call is “inactive”.

As to `CN(C)CC(=O)N[C@@H]1CC[C@@H](CCNS(=O)(=O)c2ccccc2)O[C@H]1CO`, the cytotoxicity call is “inactive”.

With `COc1ccc(S(=O)(=O)N(C)C[C@H]2OCCCC[C@H](C)Oc3ccc(NC(=O)c4ccccc4)cc3C(=O)N([C@H](C)CO)C[C@H]2C)cc1`, the cytotoxicity call was “inactive”.

Turning to `COc1cccc(NC(=O)N(C)C[C@@H]2Oc3ncc(C#Cc4cccnc4)cc3C(=O)N([C@H](C)CO)C[C@@H]2C)c1`, the cytotoxicity call is “inactive”.

As to `CCCN(C)C[C@@H]1OCCCC[C@H](C)Oc2ccc(NC(=O)Nc3ccc(C(F)(F)F)cc3)cc2C(=O)N([C@H](C)CO)C[C@@H]1C`, the cytotoxicity call was “active”.

As for `C[C@H]1CN([C@@H](C)CO)C(=O)c2cccc(NC(=O)Nc3ccccc3)c2O[C@@H]1CN(C)Cc1ccc(C(F)(F)F)cc1`, the cytotoxicity call was “inactive”.

Take `C[C@H]1CN([C@@H](C)CO)C(=O)c2cc(NC(=O)CCCCCC(=O)Nc3ccccc3N)ccc2O[C@@H]1CN(C)C(=O)Nc1cccc2ccccc12`: the cytotoxicity call is “inactive”.

Regarding `C[C@H](NC(=O)c1c(N)nn2cccnc12)c1cc2cccc(C#Cc3cnn(C)c3)c2c(=O)n1-c1ccccc1`, the cytotoxicity call is “active”.

As to `O=C(Nc1cc(C(F)(F)F)cc(C(F)(F)F)c1)Nc1c(Br)cc(Br)cc1-c1nn[nH]n1`, the cytotoxicity call was “inactive”.

As for `O=c1ccc(-c2ccncc2)n[nH]1`, the cytotoxicity call is “inactive”.

Take `C[C@H]1CCCCO[C@H](CN(C)C(=O)Nc2ccc(F)cc2)[C@@H](C)CN([C@@H](C)CO)C(=O)c2cc(NS(=O)(=O)c3ccc(F)cc3)ccc2O1`: the cytotoxicity call was “active”.

As to `C[C@H]1CN([C@@H](C)CO)C(=O)Cc2cc(NC(=O)CCC(F)(F)F)ccc2O[C@@H]1CN(C)Cc1ccc(Oc2ccccc2)cc1`, the cytotoxicity call is “inactive”.

As for `CC(C)NC(=O)Nc1ccc2c(c1)CC(=O)N([C@@H](C)CO)C[C@H](C)[C@H](CN(C)S(=O)(=O)c1cccs1)O2`, the cytotoxicity call was “inactive”.

On to `C[C@H](CO)N1C[C@H](C)[C@H](CN(C)S(=O)(=O)c2ccc(F)cc2)OCCCC[C@H](C)Oc2ccc(NC(=O)CCC(F)(F)F)cc2C1=O`, for which the cytotoxicity call was “inactive”.

As for `C[C@@H]1CCCCO[C@@H](CN(C)S(=O)(=O)c2ccc(Cl)cc2)[C@H](C)CN([C@@H](C)CO)C(=O)c2cc(NS(=O)(=O)c3cccs3)ccc2O1`, the cytotoxicity call was “active”.

As to `C[C@@H]1CCCCO[C@H](CN(C)Cc2ccc3c(c2)OCO3)[C@@H](C)CN([C@@H](C)CO)C(=O)c2cc(NS(=O)(=O)c3ccc(Cl)cc3)ccc2O1`, the cytotoxicity call is “inactive”.

Take `C[C@@H]1CN([C@@H](C)CO)C(=O)c2cccc(NS(=O)(=O)c3cn(C)cn3)c2O[C@@H]1CN(C)S(=O)(=O)c1cccs1`: the cytotoxicity call was “inactive”.

In the case of `C[C@H]1CN([C@@H](C)CO)C(=O)c2cc(NC(=O)Cn3cnnn3)ccc2O[C@@H]1CN(C)S(=O)(=O)c1ccc(F)cc1`, the cytotoxicity call is “inactive”.

On to `C[C@@H]1CN([C@H](C)CO)C(=O)Cc2cc(NC(=O)Nc3cccc4ccccc34)ccc2O[C@H]1CN(C)Cc1ccncc1`, for which the cytotoxicity call is “inactive”.

For `C[C@@H]1CCCCO[C@H](CN(C)Cc2ccc(C(F)(F)F)cc2)[C@@H](C)CN([C@@H](C)CO)C(=O)c2cc(NS(=O)(=O)c3ccc(Cl)cc3)ccc2O1`, the cytotoxicity call was “active”.

With `CC(C)CC#Cc1cnc2c(c1)C(=O)N([C@@H](C)CO)C[C@@H](C)[C@@H](CN(C)C(=O)c1ccc3c(c1)OCO3)O2`, the cytotoxicity call was “inactive”.
